Inconclusive results are not listed. A call without a number means that no potency is given here. Values without a mark were called inactive. Calls of active or inactive are those of the source. Unless noted, calls follow the shape of the dose curve; as a rule, active = well fitted curve in the direction sought with a large enough effect in the repeat runs; inconclusive = weak or mixed curves; inactive = no such curve, though single readings can be large; an effect the other way counts as inactive or inconclusive.
What was measured:
[1] = qHTS assay to identify small molecule antagonists of the vitamin D receptor (VDR) signaling pathway - cell viability counter screen (AID 743225); also: nearly all actives have a fitted effect of over 50% in size
Method in brief: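 Compounds were pinned onto VDR-bla HEK 293T cells together with 1-alpha,25-dihydroxyvitamin D3 at 3 nM final. After 16 h at 37C and 5% CO2 plus the reporter readout, cell viability was measured by CellTiter-Glo luminescence (30 min, room temperature).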

[2] = qHTS assay to identify small molecule agonists of the NFkB signaling pathway (AID 1159509; active = well fitted curve in the direction sought with a large enough effect in the signal ratio in the repeat runs, not every such curve was filed as active; the % refers to the signal ratio; also: series mostly up to about 61 µM)
Method in brief: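 NFkB-bla ME-180 cells carry a beta-lactamase reporter under an NF-kB response element. They were plated overnight, then exposed to compounds for 5 h at 37 C. Read-out is LiveBLAzer FRET after 1.5 hr at room temperature (405 nm excitation; 460/530 nm emission).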

[3] = qHTS assay to identify small molecule agonists of the NFkB signaling pathway - cell viability counter screen (AID 1159515; calls by dose curve; also: series mostly up to about 61 µM; nearly all actives have a fitted effect of over 55% in size)
Method in brief: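 Luminescence from CellTiter-Glo (30 min, room temperature) gives viability, measured in the same wells as the beta-lactamase reporter read. Cells were NFkB-bla ME-180, 2,000 per well, treated 5 hr with compounds.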

[4] = qHTS assay to identify small molecule agonists of the endoplasmic reticulum stress response signaling pathway (AID 1159516; active = well fitted activation curve with a large enough effect in the signal ratio in the repeat runs, not every such curve was filed as active; the % refers to the signal ratio)
Method in brief: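 Read-out is beta-lactamase cleavage of a FRET substrate (405 nm excitation; 460 and 530 nm emissions) in ESRE-bla HeLa cells after a 5 hr compound exposure at 37 C. Substrate incubation ran 2 hr at room temperature.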

[5] = qHTS assay to identify small molecule agonists of the endoplasmic reticulum stress response signaling pathway - cell viability counter screen (AID 1159517; calls by dose curve;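 also: HeLa cells carrying an ER stress response element beta-lactamase reporter; series mostly up to about 61 µM; nearly all actives have a fitted effect of over 50% in size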)
Method in brief: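 CellTiter-Glo was added to wells already read for beta-lactamase FRET, and luminescence was recorded 30 min later. Cells: ESRE-bla HeLa, 1,500 per well, compound exposure 5 hr at 37 C.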

[6] = qHTS assay to identify small molecule antagonists of the retinoid-related orphan receptor gamma (ROR-gamma) signaling pathway - cell viability counter screen (AID 1159520); also: nearly all actives have a fitted effect of over 50% in size
Method in brief: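 Tet-on ROR gamma CHO cells (1,000/well) were plated 4 hr, given compounds in DMSO for 2 hr at 37 C, then induced with 1 uM final doxycycline for 16 hr. Viability was read as ATP by CellTiter-Glo luminescence after 30 min.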

[7] = biological target: Nuclear receptor ROR-gamma (Homo sapiens) (UniProt P51449); assay: qHTS assay to identify small molecule antagonists of the retinoid-related orphan receptor gamma (ROR-gamma) signaling pathway (AID 1159521; also: nearly all actives have a fitted effect of over 50% in size; also: potency is read from the fitted curve at half-maximal effect)
Method in brief: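 Test compounds were applied to Tet-on RORγ CHO cells 2 h ahead of doxycycline hyclate (1 uM final). Luciferase reporter activity was quantified by luminescence after 16 h at 37 C and 5% CO2.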

[8] = qHTS assay to identify small molecule agonists of the AP-1 signaling pathway - cell viability counter screen (AID 1159525; calls by dose curve; also: nearly all actives have a fitted effect of over 55% in size)
Method in brief: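 ME-180 AP-1-bla, 2500 cells/well, Opti-MEM + 0.5% dialyzed FBS; overnight 37 °C; cpd 15-pt titration, 5 h 37 °C; CellTiter-Glo 30 min RT; luminescence read; normalised to TOAB and DMSO controls.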

[9] = qHTS assay to identify small molecule agonists of the AP-1 signaling pathway (AID 1159526; calls by dose curve)
[10] = qHTS assay to identify small molecule antagonists of the retinoid acid receptor (RAR) signaling pathway - cell viability counter screen (AID 1159551); also: nearly all actives have a fitted effect of over 35% in size
Method in brief: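 Luminescent ATP quantitation (CellTiter-Glo) gave cell viability in C3RL4 cells exposed to test chemicals for 6 h at 37 C alongside 1 uM final retinol.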

[11] = qHTS assay to identify small molecule antagonists of the retinoic acid receptor (RAR) signaling pathway (AID 1159552; also: nearly all actives have a fitted effect of over 50% in size)
Method in brief: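 Test chemicals and DMSO controls were pin-transferred onto C3RL4 cells a day after seeding; retinol (1 uM final) followed at once. Luminescent reporter output was quantified after 6 hr of co-incubation and 30 min with detection reagent.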

[12] = qHTS assay to identify small molecule agonists of the retinoic acid receptor (RAR) signaling pathway (AID 1159553)
Method in brief: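 Luminescence from a RARE-driven luciferase reporter in C3RL4 cells served as the read-out, measured after 30 min with detection reagent at room temperature. Compounds in DMSO were applied for 6 hr at 37 C following overnight seeding.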

[13] = qHTS assay to identify small molecule agonists of the vitamin D receptor (VDR) signaling pathway - cell viability counter screen (AID 743224)
Method in brief: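 Luminescence from CellTiter-Glo, read after 30 min at room temperature, reports viability of VDR-bla cells treated with compounds for 16 h at 37C in the wells used for the beta-lactamase FRET read.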

[14] = qHTS assay to identify small molecule agonists of the RXR signaling pathway - cell viability counter screen (AID 1159529); also: nearly all actives have a fitted effect of over 50% in size; also: potency is read from the fitted curve at half-maximal effect
Method in brief: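 Compounds dissolved in DMSO were pinned onto HEK 293T cells carrying a beta-lactamase reporter under RXR-alpha control and incubated 16 hr. Cytotoxicity was then quantified by CellTiter-Glo luminescence.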

SMILES | outcome [1] | outcome [2] | outcome [3] | outcome [4] | outcome [5] | Potency [6] | Potency [7] | outcome [8] | Potency [9] | outcome [10] | outcome [11] | Potency [12] | outcome [13] | Potency [14]
N#C[C@@H]1CC(F)(F)CN1C(=O)CNC1CC2CCC(C1)N2c1ncccn1 (stereo partly specified) | inactive | inactive | inactive | inactive | inactive | inactive | inactive | inactive | inactive | inactive | inactive | inactive | – | –
CC(=O)c1cccnc1 | inactive | inactive | inactive | inactive | inactive | inactive | inactive | inactive | inactive | inactive | – | – | inactive | inactive
CC(=O)S[C@H](C(=O)N[C@H]1Cc2ccccc2[C@H]2CCC[C@@H](C(=O)O)N2C1=O)C(C)C | inactive | inactive | inactive | inactive | inactive | inactive | inactive | inactive | inactive | inactive | – | – | inactive | inactive
CC(C)C/C=C(\C=O)c1ccccc1 | – | inactive | inactive | inactive | inactive | inactive | inactive | inactive | inactive | inactive | inactive | – | inactive | –
Cc1nc(C)c(C)nc1C | inactive | inactive | inactive | inactive | inactive | inactive | inactive | inactive | inactive | inactive | – | – | inactive | inactive
O=C(OCCN1CCOCC1)c1cccnc1Nc1cccc(C(F)(F)F)c1 | inactive | inactive | inactive | inactive | inactive | inactive | inactive | inactive | inactive | inactive | – | – | inactive | inactive
CCC(=O)O[C@]1(C(=O)COC)[C@@H](C)C[C@H]2[C@@H]3CCC4=CC(=O)C=C[C@]4(C)C3(F)[C@@H](O)C[C@@]21C (stereo partly specified) | inactive | inactive | inactive | inactive | inactive | inactive | inactive | inactive | inactive | inactive | – | inactive | inactive | inactive
CO[C@@H]1COCC[C@@H]1N[C@@H]1CC[C@@](C(=O)N2CCc3ncc(C(F)(F)F)cc3C2)(C(C)C)C1 | inactive | inactive | inactive | inactive | inactive | inactive | inactive | inactive | inactive | inactive | – | – | inactive | inactive
COC(=O)Cc1cccc2ccccc12 | inactive | inactive | inactive | inactive | inactive | inactive | inactive | inactive | inactive | inactive | – | – | inactive | inactive
CCCCCCCCNC | – | inactive | inactive | inactive | inactive | inactive | inactive | inactive | inactive | inactive | – | – | inactive | inactive
COc1ccc(/C(C)=C/C(=O)O)c(OC)c1 | inactive | inactive | inactive | inactive | inactive | inactive | inactive | inactive | inactive | inactive | – | – | inactive | inactive
O=Cc1ccc(Cl)c([N+](=O)[O-])c1 | inactive | inactive | inactive | inactive | inactive | inactive | 54.5 µM (active) | inactive | inactive | inactive | – | – | inactive | inactive
Nc1cccc2c(=O)[nH][nH]c(=O)c12 | – | inactive | inactive | inactive | inactive | inactive | inactive | inactive | inactive | inactive | – | inactive | inactive | 5.52 µM (active)
O=C(O)c1ccccc1-n1cc(C(=O)O)c(=O)c2cc(Nc3c(F)cc(F)cc3Cl)c(Cl)cc21 | – | inactive | inactive | inactive | inactive | inactive | inactive | inactive | inactive | inactive | inactive | – | inactive | –
CCOc1cc(OCC)c(C(C)=O)cc1OCC | inactive | inactive | inactive | inactive | inactive | inactive | inactive | inactive | inactive | inactive | inactive | inactive | inactive | –
O=C(Cl)c1cc(Cl)cc(Cl)c1 | inactive | inactive | inactive | inactive | inactive | inactive | inactive | inactive | inactive | inactive | – | – | inactive | inactive
NC(=O)c1ccccc1C(N)=O | inactive | inactive | inactive | inactive | inactive | inactive | inactive | inactive | inactive | inactive | – | – | inactive | 34.8 µM (active)
CCCC1CCOC(C)S1 (stereo unspecified) | inactive | inactive | inactive | inactive | inactive | inactive | inactive | inactive | inactive | inactive | – | – | inactive | inactive
c1ccc(CN(Cc2ccccc2)Cc2ccccc2)cc1 | inactive | inactive | inactive | inactive | inactive | inactive | inactive | inactive | inactive | inactive | inactive | inactive | – | –
CCn1nc(Cc2ccccc2)cc1C1CCN(C[C@H]2C[C@H](N(C)[C@@H](C(=O)O)C(C)C)C[C@@H]2c2cccc(F)c2)CC1 | – | inactive | inactive | inactive | inactive | inactive | inactive | inactive | inactive | inactive | inactive | inactive | inactive | –
CCCCCCOC(=O)c1ccccc1 | – | inactive | inactive | inactive | inactive | inactive | inactive | inactive | inactive | inactive | inactive | inactive | inactive | –

Source: PubChem BioAssay (Tox21)
